Source: PubChem BioAssay
This excerpt belongs to a sample that is enriched for hits.
RE007 growth inh: less growth of the S. pombe RE007 Vpr strain | S. pombe RE007 Vpr strain, BacTiter-Glo ATP luminescence, 24 h | Potency, µM (titrated, usually from 92.2 µM), without a hit: at the highest dose activity change, negative = less growth, most hits filed as inhibitors | actives 0.21% (n = 360,000) | AID 651644; active means well fitted falling curve with a large enough effect; inconclusive means small, poorly fitted or top-dose-only effect; inactive means no such curve, though single readings can be large or run the other way; further: potency means the concentration at half of the fitted maximal effect; on the % scale 0 is the no-effect control and ±100 the full control effect; nearly all actives have a fitted effect of over 50% in size
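Fission yeast RE007 carrying one integrated HIV-1 vpr copy, seeded at OD 0.01 in PMG+AL medium with 23 nL pinned compound. Grown 24 h at 30 degrees; viability read by BacTiter-Glo luminescence after 5 min.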
Shiga toxin inh: inhibitors of Shiga toxin in Vero cells; inhibition, % at 38.7 µM; actives 9.2% (n = 290,000); Vero cells, Shiga toxin protein synthesis inhibition reporter; in the data active means inhibition mostly above about 28%, no sharp cut-off; inactive means mostly below about 43%; further: 0% is about no effect
LmPK inhibitor: blocks Leishmania mexicana pyruvate kinase activity | purified LmPK, Kinase-Glo ATP luminescence, 1 h | Potency, µM (titrated, usually from 57.5 µM), for inactives: top-dose activity change, negative = inhibition, usual class: inhibitors | actives 0.37% (n = 290,000) | AID 1721; further: potency means the concentration at half of the fitted maximal effect; on the % scale 0 is the no-effect control and ±100 the full control effect
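Screened at intermediate enzyme activity to detect both inhibitors and activators: LmPK at 0.1 nM, with a 0.5 nM enzyme column as activation reference. PEP 0.5 mM, ADP 0.1 mM; ATP detected by luminescence after 1 h.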
Cycloheximide cs: counter-screen for Shiga toxin inhibitors: cycloheximide protein synthesis inhibition. cell reporter, cycloheximide protein synthesis inhibition counterscreen. max response, %. actives 12% (n = 300,000); in the data active means max response mostly above about 13%, no sharp cut-off; inactive means mostly below about 14%; further: read at 38.3 µM for the half of the compounds with a filed dose; 0% is about no effect
Giardia FBPA inh: inhibitors of Giardia lamblia fructose-1,6-bisphosphate aldolase; purified Giardia FBPA; Potency, µM (titrated, usually from 59.6 µM), for the others: at the top dose activity, negative = inhibition, hits mostly inhibitors; actives 0.71% (n = 290,000); A8B2U2; further: potency means the concentration at half of the fitted maximal effect; on the % scale 0 is the no-effect control and ±100 the full control effect; nearly all actives have a fitted effect of over 55% in size
Target sequence (A8B2U2 whole entry, looked up): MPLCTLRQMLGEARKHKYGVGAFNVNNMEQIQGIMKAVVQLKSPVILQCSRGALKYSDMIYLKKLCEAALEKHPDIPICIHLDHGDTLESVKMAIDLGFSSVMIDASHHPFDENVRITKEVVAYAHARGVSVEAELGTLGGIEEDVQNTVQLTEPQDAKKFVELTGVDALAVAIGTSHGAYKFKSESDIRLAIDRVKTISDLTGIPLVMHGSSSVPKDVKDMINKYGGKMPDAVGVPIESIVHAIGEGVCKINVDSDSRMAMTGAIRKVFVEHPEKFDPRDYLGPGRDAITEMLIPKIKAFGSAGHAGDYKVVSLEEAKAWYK
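40 nM FBPA preincubated 10 min at RT with compound (up to 57.5 uM final), then substrate plus GAPDH/TPI/NAD/arsenate coupling and diaphorase/resazurin added. Fluorescence read after 20 min at RT, 525/598 nm.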
TbPYK inhibitor: blocks Trypanosoma brucei pyruvate kinase; Potency, µM (highest dose often 76.8 µM), without a hit: at the top dose activity, negative = inhibition, most hits filed as inhibitors; AID 624173; TbPYK enzyme, Kinase-Glo Plus ATP luminescence, 45 min; actives 0.12% (n = 410,000); Q57TT1; further: potency means the concentration at half of the fitted maximal effect; on the % scale 0 is the no-effect control and ±100 the full control effect; nearly all actives have a fitted effect of over 50% in size
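Activity of T. brucei pyruvate kinase was followed by Kinase-Glo Plus luminescence after the enzyme reacted 45 min at room temperature with 130 uM ADP (final) and substrate. Test compounds were added before ADP at multiple concentrations.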
Active calls of the source: *; ? = inconclusive; . = not tested or not shown; [ ] = dose if it differs, or a comment. Unless noted, the call rests on the fitted dose curve; in most records, active means well fitted curve in the direction sought with a large enough effect; inconclusive means small, poorly fitted or top-dose-only effect, or another doubt; inactive means no such curve, though single readings can be large; an effect the other way counts as inactive or inconclusive.

SMILES	RE007 growth inh	Shiga toxin inh	LmPK inhibitor	Cycloheximide cs	Giardia FBPA inh	TbPYK inhibitor
C/C(=N/NC(=O)c1ccco1)c1cccnc1	11.6%	28.9	-10.6%	26.3	1.5%	-15.6%
O=C(O)[C@H]1CN[C@H](C(=O)O)C1	.	.	.	.	-7.2%	.
O=c1cc(-c2ccc(O)c(O)c2)oc2cc(O)cc(O)c12	-8.6%	67.3*	-10.9%	56.3*	-13.1%	-9.3%
Cc1cc(/C=C(\C#N)C(=O)NCc2cccs2)c(C)[nH]1	0.1%	67.2	2.4%	16.3*	1.5%	3.5%
CCOC(=O)c1ccccc1NC(=O)n1ncc2cc(Cl)ccc21	.	.	.	.	.	-6.4%
Cc1nc(-c2ccccc2)sc1CCNC(=O)C(=O)Nc1ccc2c(c1)OCCO2	.	.	.	.	.	6.4%
Cc1ccccc1-c1csc(C(C)(O)c2cccnc2)n1 (configuration not stated)	-2.4%[18.4 µM]	.	.	.	.	-12.8%
CCOC(=O)CSc1ccc(-c2nc3cc(C)c(C)cc3[nH]2)cn1	-29.2%	60.8*	-1.1%	54.8*	-19.2%	-5.1%
Cc1oc(-c2ccc3c(c2)OCCO3)cc1C(=O)NC(CCC(=O)O)C(=O)O (configuration not stated)	3.9%	58.8	1.3%	26.8*	11.9%	-6.7%
C=CCn1c(N)c(C(=O)Nc2ccccc2OC)sc1=S	9.5%	-10.1	2.2%	-2.6	-4.5%	-16.8%
COCCn1c(=O)c(-c2ccc(F)cc2)nc2cnc(N(C)C)nc21	.	.	.	.	-5.1%	.
O=S(=O)(Nc1ccc(N2CCCCC2)cc1)c1ccccc1F	3.9%	36.3	0.7%	16.5*	-14.7%	-17.9%
COc1ccc(Cn2c(C(=O)O)c(CNCc3ccc(SC)cc3)c3ccc(OC)cc32)cc1	.	.	.	.	.	-13.1%
COCCNc1nnc(SC(C)C(=O)Nc2ccc(-c3nc4ccc(C)cc4s3)cc2)s1 (configuration not stated)	7.7%	93.2*	-0.4%	28.2*	-0.6%	-2.7%
O=C(CCc1ccccc1)Nc1ccc2c(c1)OCO2	0.4%	89.2*	0.5%	52.6*	-5.4%	1.8%
CCCCOC(=O)c1ccc(OC(=O)c2cccnc2)cc1	?	33.4*	1.9%	23.5*	12.2%	3.6%
Cc1nn(-c2cccc(Cl)c2)c(Cl)c1/C=N/NC(=O)c1cccs1	6.2%	58.3*	0.6%	29.2*	2.3%	-4.0%
O=C(N/N=C/c1cccnc1)c1cccc(Br)c1	-2.3%	34.1	-8.6%	16.9*	-1.8%	0.0%
O=[N+]([O-])c1ccc(N2CCc3ccccc3C2)nc1	?	53.6*	0.7%	27.8*	-8.1%	-0.1%
CCCCN(C)C(=O)C1CCC(Cn2c(=O)[nH]c3ccsc3c2=O)CC1 (configuration not stated)	.	.	.	.	.	-2.2%
CC(=O)Nc1ccc(S(=O)(=O)N2CCN(c3cc(C(F)(F)F)ccn3)CC2)cc1	-2.4%	13.3	0.8%	-2.0	-3.8%	-4.2%
CN(C)c1ncc2nc(-c3ccc(Cl)cc3)c(=O)n(-c3ccccc3)c2n1	.	.	.	.	2.7%	.
C=C(C)Cn1c(SCC(=O)Nc2cccc(Cl)c2)nc2sc3c(c2c1=O)CCCC3	.	.	.	.	.	-1.7%
CC1CCN(c2nc3ccc(C(=O)N4CCN(Cc5ccccc5)CC4)cc3s2)CC1	-10.4%	84.9*	14.4%	52.1*	1.1%	-3.6%
CC1=C(C(=O)Nc2ccccc2Br)C2(CCC(C)CC2)OC1=O (configuration not stated)	.	.	.	.	.	-0.1%
SMILES	RE007 growth inh	Shiga toxin inh	LmPK inhibitor	Cycloheximide cs	Giardia FBPA inh	TbPYK inhibitor
COc1ccc2c(c1)-c1nc(NC(=O)c3ccco3)sc1CC2	.	121.2*	0.1%	49.1*	-7.4%	-1.2%
NC(=O)C1CCN(c2nc(-c3ccc(Br)cc3)cs2)CC1	-19.0%	28.3	0.6%	19.8*	4.2%	3.6%
COc1ccc(NC(=O)N(Cc2cc3cc(OC)c(OC)cc3[nH]c2=O)CC2CCCO2)cc1 (configuration not stated)	-0.1%	14.4	7.6%	11.7*	-2.4%	-8.4%
COc1ccc(-n2c(=O)c3c4c(sc3n(Cc3ccc(F)cc3)c2=O)CN(C(C)=O)CC4)c(OC)c1	.	.	.	.	.	1.9%
CCOC(=O)c1cnn(-c2ccccc2)c1N	3.6%	33.7	-5.2%	30.9*	4.7%	1.5%
N/C(=N\OC(=O)c1ccc2ccccc2c1)c1ccncc1	-12.9%	117.5*	-21.9%	37.3*	-4.6%	-4.6%
Cc1ccc(N=c2oc3cc(O)ccc3cc2C(N)=O)cc1	-22.0%	80.9*	-0.1%	56.3*	5.9%	-2.0%
Cc1ccnc(N2C(=O)c3ccccc3C2Nc2cccc(C)c2C)c1 (configuration not stated)	-3.8%	28.4*	-2.0%	14.7*	2.1%	0.9%
O=[N+]([O-])c1ccc2c(c1)S(=O)(=O)C=C2	.	-14.9	.	-9.0	-3.7%	.
C/C(=N\NC(=O)c1cc2ccccc2cc1O)c1cc2ccccc2o1	-0.9%	13.6	6.2%	9.2	-18.8%	-1.4%
O=C(Nc1cccnc1)Nc1ccc2c(c1)OCO2	1.6%[3.69 µM]	88.0*	?	43.3*	-7.8%	.
CO[C@H]1COC(=O)[C@H](C)NC(=O)C/C=C\[C@@H](C)[C@H](OC)COC(=O)C/C=C\[C@@H]1C	.	.	.	.	1.4%[12.9 µM]	.
Cc1ccn2cc(-c3cccc(NC(=O)c4ccccc4)c3)nc2c1	2.6%	44.0*	-8.0%	59.9*	-1.1%	3.7%
C=C1CCN(C(Cc2ccccc2)C(=O)Nc2ccc(OC)cc2)S(=O)(=O)c2ccccc21 (configuration not stated)	.	16.6	.	9.3	-15.9%	.
O=C(NCCc1ccccc1)C1CCCN1S(=O)(=O)c1ccc(F)cc1 (configuration not stated)	-8.3%	.	.	.	.	4.5%
CCCS(=O)(=O)C/C(N)=N/OC(=O)c1ccccc1Cl	2.8%	31.5	-2.7%	-1.1	-13.1%	-0.8%
OC1CCC2Cc3ccccc3N=C12 (configuration not stated)	.	.	.	.	-0.3%	.
CCN(Cc1ccccc1)Cc1c(O)ccc2c(=O)c(-c3ccc(Cl)cc3)coc12	.	.	.	.	.	-4.9%
Cc1ccccc1-n1c(C)cc(/C=N/NC(=O)c2ccncc2)c1C	0.1%	67.9*	0.7%	35.8*	-0.6%[12.9 µM]	-4.4%
O=C(COc1ccccc1)NCC1CCCO1 (configuration not stated)	6.2%	19.5	-1.6%	-0.8	1.3%	0.5%
CCOc1ccc(Nc2nc(N)c3ccccc3n2)cc1	?	11.5	-3.9%	0.3	?	?
O=C(Nc1nc(-c2ccccn2)cs1)C1CC1	8.5%	42.5*	-8.0%	31.5*	16.1%	-1.5%
COc1cc2c(cc1OC)CN(c1ncccc1[N+](=O)[O-])CC2	6.9%	54.5*	1.1%	25.4*	-10.3%	-6.3%
COc1cc(C2Nc3ccccc3-c3nnc(SCc4ccc(C)cc4)nc3O2)cc(OC)c1O (configuration not stated)	.	.	.	.	.	-15.2%
C/C(=N\NC(=O)c1ccccn1)c1ccc(C(=O)O)s1	.	74.2*	15.8µM*	45.0*	?	.
C=CCOc1ccccc1CNc1ccc2c(c1)OCCO2	-4.0%	52.9*	-1.3%	26.7*	?	-9.6%
O=S(=O)(c1ccccc1)c1nc(-c2ccco2)oc1NCc1ccccc1	-15.0%	15.0	4.0%	9.0	-17.0%	0.2%
